# Experimental data from PMC5540273 (PLoS ONE, 2017).
# What was measured:
# Conditions in all cases: concentration: 1 μM, replicates: in singlicate; n = 1
# PFTAIRE2 = tested on: PFTAIRE2
# PFTK1 = tested on: T1, PFTK1
# T1 construct: gene CDK14
# PHKG1 = tested on: PHKG1
# PHKG2 = tested on: PHKG2
# PIK3C2B = tested on: PIK3C2B
# PIK3C2G = tested on: PIK3C2G
# PIK3CA = tested on: PIK3CA
# PIK3CB = tested on: PIK3CB
# PIK3CD = tested on: PIK3CD
# PIK3CG = tested on: PIK3CG
# PIK4CB = tested on: T2, PIK4CB
# T2 construct: gene PI4KB
# PIKFYVE = tested on: PIKFYVE
# PIM1 = tested on: PIM1
# PIM2 = tested on: PIM2
# PIM3 = tested on: PIM3
# PIP5K1A = tested on: PIP5K1A
# PIP5K1C = tested on: PIP5K1C
# PIP5K2B = tested on: PIP5K2B
# PIP5K2C = tested on: T3, PIP5K2C
# T3 construct: gene PIP4K2C
# PKAC-alpha = tested on: T4, PKAC-alpha
# T4 construct: gene PRKACA
# 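Note: KINOMEscan kinase panel screen.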
Compound,%Inh (PFTAIRE2) [%],%Inh (PFTK1) [%],%Inh (PHKG1) [%],%Inh (PHKG2) [%],%Inh (PIK3C2B) [%],%Inh (PIK3C2G) [%],%Inh (PIK3CA) [%],%Inh (PIK3CB) [%],%Inh (PIK3CD) [%],%Inh (PIK3CG) [%],%Inh (PIK4CB) [%],%Inh (PIKFYVE) [%],%Inh (PIM1) [%],%Inh (PIM2) [%],%Inh (PIM3) [%],%Inh (PIP5K1A) [%],%Inh (PIP5K1C) [%],%Inh (PIP5K2B) [%],%Inh (PIP5K2C) [%],%Inh (PKAC-alpha) [%]
COc1ccc2cc(-c3nc(-c4ccccc4C(C)C)[nH]c3-c3ccncc3)ccc2c1 [SB-660566],12,17,0,0,0,0,0,0,0,0,0,0,15,0,0,18,0,38,0,0
CC(=O)c1c(C)c2cnc(Nc3ccc(N4CCNCC4)cn3)nc2n(C2CCCC2)c1=O,0,5,10,12,0,0,3,0,0,12,0,39,0,0,0,0,0,0,14,0
COC(=O)c1cccc(NC(=O)NC2CCN(c3ccnc(Nc4ccc(OC)cc4)n3)C2)c1 (stereo not drawn) [GSK1379746],10,27,19,0,20,0,0,0,30,0,21,41,0,0,0,17,10,19,48,0
CCn1c(-c2c(N)noc2C)nc2cnccc21 [SB-737856],15,33,0,0,1,0,0,100,3,0,0,0,0,0,0,0,0,19,6,0
Nc1ncnc2occ(-c3ccc4c(c3)CCN4C(=O)Cc3cc(F)ccc3F)c12 [GSK2645446],12,10,0,0,14,0,0,0,0,5,0,0,0,0,0,0,52,0,16,0
Cn1cncc1C(=O)NC1CCN(c2ccnc(Nc3ccc(F)cc3)n2)C1 (stereo not drawn) [GSK1379717],10,11,0,6,5,0,0,0,0,0,26,0,15,0,0,0,32,0,20,0
Cc1ccc(NC(=O)Nc2ccccc2)cc1-c1ccc(C(=O)Nc2ccncc2)cc1 [GSK1398471],25,27,0,2,27,0,29,0,0,14,0,0,9,0,4,0,0,6,0,29
CS(=O)(=O)Cc1ccc(Nc2nccc(-c3c(-c4cccc(NC(=O)C5CCCCC5)c4)nn4ncccc34)n2)cc1 [GSK350559],0,18,4,9,0,27,12,4,0,4,45,2,12,10,17,0,100,12,83,31
Fc1ccc(-c2nc[nH]c2-c2ccncc2)cc1 [SB-217360],12,0,0,3,0,0,12,0,0,0,0,32,19,0,11,19,0,0,2,25
CN1c2ccc(-c3ccc(C(N)=O)cc3)cc2-c2[nH]ncc2S1(=O)=O,0,0,0,14,0,0,0,0,0,0,0,4,9,0,13,0,81,6,64,13
O=C(Nc1n[nH]c2nc(-c3ccco3)c(Br)cc12)C1CCN(Cc2ccccc2)C1.O=C(O)[C@H](O)[C@@H](O)C(=O)O (stereo not drawn) [SB-742034],0,27,3,4,16,13,0,2,0,4,14,7,9,5,28,0,0,0,0,10
Fc1ccc(-c2nc3n(c2-c2ccncc2)CCS3)cc1 [GI98581],11,16,0,0,92.7,0,91.9,0,0,81,0,0,0,0,0,33,47,0,12,33
